uPA generation: cell surface uPA generation inhibition | cell surface uPA generation assay, qHTS | Potency, µM (doses to about 38.3 µM), without a hit: at the highest dose activity change, negative = inhibition, actives largely listed as inhibitors | actives 0.31% (n = 330,000) | AID 540303; active means well fitted inhibition curve with a large enough effect; inconclusive means small, poorly fitted or top-dose-only effect; inactive means no such curve, though single readings can be large or run the other way; tested in mouse RAW 264.7 cells; further: potency means the concentration at half of the fitted maximal effect; on the % scale 0 is the no-effect control and ±100 the full control effect; nearly all actives have a fitted effect of over 55% in size
PLK1 PBD block: blocks phosphopeptide binding to human PLK1 polo-box domain; P53350; Plk1 PBD binding of FITC phosphopeptide, fluorescence polarization; Potency, µM, for the others: max response, negative = inhibition, usual class: inhibitors; actives 2.8% (n = 360,000); AID 720504; further: potency means the concentration at half of the fitted maximal effect; series mostly up to about 57 µM; on the % scale 0 is the no-effect control and ±100 the full control effect; nearly all actives have a fitted effect of over 65% in size
TSG101-PTAP inh: blocks PTAP/TSG101 interaction to inhibit HIV-1 budding | Q99816 | Fluorescence polarization, FITC-PTAP peptide / Tsg101 binding | Potency, µM (top dose mostly 115 µM), inactives show at the highest dose activity change, negative = inhibition, usual class: inhibitors | 340,000 tested, under 10 active | AID 493005; active means well fitted inhibition curve with a large enough effect in the main read-out, with a control signal flat, not every such curve was filed as active; inconclusive means small, poorly fitted or top-dose-only effect, or effect the other way, or a change in a side signal; inactive means no such curve, though single readings can be large or run the other way; further: potency means the concentration at half of the fitted maximal effect; % of control where 0% means no effect
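Steps: Tsg101 binding domain dispensed (10 uM final), compounds pinned in DMSO, FITC-labeled PTAP-motif peptide added (50 nM final); after 20 min binding at room temperature, polarization measured.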
VDR inhibitor: vitamin D3 receptor (human) inhibition. Potency, µM, for the others: max response, negative = inhibition, hits mostly inhibitors. actives 0.93% (n = 400,000). AID 504847. VDR-SRC2-3 peptide fluorescence polarization, 2 h; further: potency means the concentration at half of the fitted maximal effect; on the % scale 0 is the no-effect control and ±100 the full control effect
Target sequence (P11473 whole entry, looked up): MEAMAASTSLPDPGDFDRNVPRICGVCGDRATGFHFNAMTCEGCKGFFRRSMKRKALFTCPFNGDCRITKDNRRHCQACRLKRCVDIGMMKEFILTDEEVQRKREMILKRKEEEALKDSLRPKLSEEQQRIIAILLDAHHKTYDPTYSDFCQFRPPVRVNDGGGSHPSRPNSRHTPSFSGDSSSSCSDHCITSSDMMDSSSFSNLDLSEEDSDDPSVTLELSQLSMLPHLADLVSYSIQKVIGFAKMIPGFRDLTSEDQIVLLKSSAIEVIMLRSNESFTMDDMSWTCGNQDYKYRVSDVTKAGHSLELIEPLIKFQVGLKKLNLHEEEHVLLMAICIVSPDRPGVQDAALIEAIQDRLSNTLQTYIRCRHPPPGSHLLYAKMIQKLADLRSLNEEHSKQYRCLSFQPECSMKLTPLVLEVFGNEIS
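VDR–SRC2-3 interaction, FP format. Cmpds 23 nl via pintool, brief spin, 2 h ambient incubation.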
TSHR antagonist: blocks TSH signaling through the human TSH receptor; P16473; TSHR-expressing cells, TSH-stimulated cAMP HTRF, 2 h; hits give low values; activity change, negative = inhibition, % at 11.5 µM; actives 0.2% (n = 330,000);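 active means activity change below a set negative limit, meaning inhibition stronger than a set level, cut at about -70% in these data; inconclusive means activity change between two set negative limits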; further: on the % scale 0 is the no-effect control and ±100 the full control effect
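Read-out is FRET at 665 nm (cryptate excitation 337 nm) from a cryptate-tagged anti-cAMP antibody, competed by cell cAMP against cAMP-d2. Compounds are tested on freshly harvested TSHR cells challenged with 4nM TSH (EC80) for 2 hours at 37 deg C.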
* = called active by the depositor; ? = inconclusive; . = no result shown. Only some compounds are listed: those with a hit (about 3.1% of all), similar ones and a draw of the others. Unless noted, the call rests on the fitted dose curve; in most records, active means well fitted curve in the direction sought with a large enough effect; inconclusive means small, poorly fitted or top-dose-only effect, or another doubt; inactive means no such curve, though single readings can be large; an effect the other way counts as inactive or inconclusive.

SMILES	uPA generation	PLK1 PBD block	TSG101-PTAP inh	VDR inhibitor	TSHR antagonist
CC[N+]1(C)CCC(O)(/C=C/c2ccccc2)C(C(=O)/C=C/c2ccccc2)C1 (centres undefined)	18.5%	?	1.0%	50.1µM*	.
Cc1ccc(C(=O)N(Cc2ccc3c(c2)OCO3)Cc2nc3ccccc3c(=O)[nH]2)cc1	8.9%	-7.5%	-10.9%	11.8%	-0.6
C/C(=N\N1C(=O)CSC1=S)c1ccc(Br)cc1	0.1%	5.32µM*	0.8%	?	9.4
Cc1cc(N=Cc2c(O)n(-c3ccc(C)c(C)c3)c(=O)c3ccccc23)no1	.	.	.	.	-7.9
COc1ccc2c(c1)CCc1cn[nH]c1-2	9.3%	26.7µM*	0.7%	?	3.6
COc1cc2c(cc1OC)C(COc1ccccc1OC)N(C(=O)C(C)(C)C)CC2 (centres undefined)	-0.4%	29.9µM*	-8.5%	0.2%	-1.8
Cn1c(NCCO)nc2c1c(=O)n(Cc1ccccc1Cl)c(=O)n2C	.	.	.	-8.9%	.
CC(C)S(=O)(=O)C1=NSC2=NC(=O)/C(=C\c3ccc(-c4ccccc4)o3)C(=N)N21	5.0%	29.9µM*	1.6%	?	-85.6*
Cc1ccc(NC(=O)C2CCN(C(=O)[C@@H]3Cc4ccccc4CN3)CC2)cc1	1.3%	-13.9%	-6.4%	8.6%	-0.7
N#C/C(=C\c1ccc(O)c(O)c1)C(=O)NCCCc1ccccc1	3.55µM*	-18.5%	1.2%	?	-20.0
Fc1cc(F)c(F)c(SCCc2ccncc2)c1F	-15.7%	?	-6.9%	50.1µM*	.
Cc1ccc(S(=O)(=O)N/N=C2/CCCCC2C2CCCCC2)cc1[N+](=O)[O-] (centres undefined)	7.2%	23.8µM*	0.6%	?	4.8
C=CCOc1ccc2c3c(c(=O)oc2c1)CCCC3	1.1%	-3.5%	-1.8%	-5.5%	.
COc1ccccc1NC(=O)c1sc2nc(C)c(C(=O)Nc3ccc(C)cc3C)c(-c3cccs3)c2c1N	.	.	.	8.3%	.
COC(=O)/C(=C\C=C\c1ccccc1)NC(=O)c1ccccc1	0.7%	13.4µM*	0.9%	-21.1%	-5.7
Cc1ccc(CN(C(=O)COc2ccc(Br)cc2)C2CCS(=O)(=O)C2)o1 (centres undefined)	3.7%	11.9µM*	-5.3%	?	-7.4
CCC(O)CNC(=O)NC(=C(Cl)Cl)c1ccc(C)c(F)c1 (centres undefined)	10µM*	-4.2%	-6.9%	5.5%	14.8
Cc1cc(C)n2nc(CC#N)c(C#N)c2n1	1.7%	?	-1.7%	7.9%	4.7
CN(C)C(=O)NC1c2ccccc2-c2ccccc21	10.9%	-1.5%	-0.4%	13.0%	-3.1
CCCCNC(=O)C1c2ccccc2OCC(=O)N1Cc1cccnc1 (centres undefined)	.	-5.8%	.	.	.
Cc1ccc(C)c(C(=O)c2c(N)c(-c3nc(-c4ccc5c(c4)OCO5)cs3)c3ccccn23)c1	.	.	.	8.3%	.
Cc1cccc(Nc2nc3c(S(=O)(=O)c4ccc(Br)cc4)nnn3c3ccsc23)c1C	.	.	.	9.6%	.
Cc1ccc(NC(=O)Cc2c(C(=O)O)n(C)c3ccccc23)cc1F	1.8%	23.8µM*	-3.1%	-16.9%	-0.5
Cc1cccc(C)c1OCc1nnc(NC(=O)CSc2ccc(Cl)cc2)s1	2.4%	-5.5%	0.9%	3.8%	4.7
COc1ccccc1N1CCN(C(=S)Nc2ccc(S(=O)(=O)N3CCOCC3)cc2)CC1	-11.3%	-11.0%	0.2%	-1.4%	-19.5
SMILES	uPA generation	PLK1 PBD block	TSG101-PTAP inh	VDR inhibitor	TSHR antagonist
Cc1ccc(C(=O)NC(=S)NNC(=O)c2ccc([N+](=O)[O-])cc2)cc1	-1.8%	-17.1%	-2.5%	-16.4%	4.9
Cc1c(Cl)sn(-c2ccc(Cl)cc2)c1=O	-16.4%	2.67µM*	0.1%	44.7µM*	-87.8*
COc1ccccc1NS(=O)(=O)c1ccc(O)c(NC(=S)NCC2CCCO2)c1 (centres undefined)	-0.1%	13.4µM*	-5.8%	-29.7%	-0.9
O=C(c1ccc(Br)cc1)N(Cc1ccco1)c1ccccn1	.	.	.	7.3%	.
O=C(NNS(=O)(=O)c1ccccc1Cl)C1COc2ccccc2O1 (centres undefined)	7.9%	18.9µM*	-0.9%	-13.5%	.
Cc1cccc(N2C(S)=C(C#N)C(=O)NC23CCCCC3)c1	14.1%	3.9%	-5.5%	44.7µM*	20.9
CCOc1ccc(NC(=O)Cn2c(=O)n(CCC(=O)NCCc3ccccc3)c(=O)c3ccccc32)cc1	.	.	.	1.6%	.
Cn1cnc([N+](=O)[O-])c1S(=O)(=O)Oc1ccc(Cl)cc1	-15.0%	?	-2.8%	25.1µM*	.
Cc1ccc(C(=O)ON=C2CCN(S(=O)(=O)c3ccccc3)CC2)cc1	5.2%	26.7µM*	-2.9%	?	0.5
COc1cccc(-c2cc(C(F)(F)F)n3ncc(C(=O)NCC4CCCO4)c3n2)c1 (centres undefined)	-3.2%	-4.1%	-6.1%	-11.5%	-7.1

High-throughput results deposited in PubChem BioAssay by National Center for Advancing Translational Sciences (NCATS).
